# Source: PubChem BioAssay AID1159580 (chemical genetic matrix, 2015)
# Among all 5,500 compounds or so, about 2,000 (36%) were called active. Another 18% or so got no clear call; they are omitted. The list shows a part of the results. Values without a mark were called inactive. No stated cut-off is given here; in the data, active means normalized growth mostly below about 0.91 (no sharp cut-off); inconclusive means no clear call, values can overlap the other calls; inactive means mostly above about 0.92.
# Experiment: chemical genetic growth profiling, strain panel (AID 1159580);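 further: tested at 20 µM; growth read once vehicle control cultures reached saturation at 30 °C; 1 = growth at the plate median or of vehicle wells; lower values mean less growth of the strain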
# Details: S. cerevisiae deletion strains, growth OD
# [1] = locus YAL013W, strain DEP1, active compounds read low
# [2] = locus YBR229C, strain ROT2, active compounds read low
# [3] = locus YDL101C, strain DUN1, active compounds read low
# [4] = locus YDR150W, strain NUM1, active compounds read low
# [5] = locus YEL061C, strain CIN8, active compounds read low
# [6] = locus YGR078C, strain PAC10, active compounds read low
# [7] = locus YGR229C, strain SMI1, active compounds read low
# [8] = locus YHR030C, strain SLT2, active compounds read low
# [9] = locus YHR087W, strain rtc3, active compounds read low
# [10] = locus YJL187C, strain SWE1, active compounds read low
# [11] = locus YJR043C, strain POL32, active compounds read low
# [12] = locus YJR075W, strain HOC1, active compounds read low
# [13] = locus YLR039C, strain RIC1, active compounds read low
# [14] = locus YLR058C, strain SHM2 (second series), active compounds read low
# [15] = locus YLR085C, strain ARP6, active compounds read low
# [16] = locus YLR262C, strain YPT6, active compounds read low
# [17] = locus YML094W, strain GIM5, active compounds read low
# [18] = locus YMR219W, strain ESC1, active compounds read low
# [19] = locus YMR263W, strain SAP30, active compounds read low
# [20] = locus YNL153C, strain GIM3, active compounds read low
# [21] = locus YNL298W, strain CLA4 (second series), active compounds read low
# [22] = locus YNL322C, strain KRE1, active compounds read low
# [23] = locus YNR030W, strain Alg12, active compounds read low
# [24] = locus YPL055C, strain LGE1, active compounds read low
# [25] = locus YPL241C, strain CIN2, active compounds read low
# [26] = locus YPR135W, strain CTF4, active compounds read low
smiles,measurement,setting,value
COc1ccc(-n2c(=S)[nH]c(=O)c3cccnc32)cc1,normalized growth,[1],1
same,normalized growth,[2],1.01
same,normalized growth,[3],1.04
same,normalized growth,"locus YDL134C, strain PPH21, active compounds read low",0.996
same,normalized growth,[4],0.985
same,normalized growth,[5],1
same,normalized growth,[6],1.04
same,normalized growth,[7],0.993
same,normalized growth,[8],1.06
same,normalized growth,[9],0.954
same,normalized growth,[10],0.99
same,normalized growth,[11],1.04
same,normalized growth,[12],0.993
same,normalized growth,[13],0.999
same,normalized growth,[14],0.991
same,normalized growth,[15],1.03
same,normalized growth,[16],0.988
same,normalized growth,[17],0.983
same,normalized growth,[18],0.999
same,normalized growth,[19],1.02
same,normalized growth,[20],1.02
same,normalized growth,[21],1
same,normalized growth,[22],1.01
same,normalized growth,[23],0.994
same,normalized growth,[24],0.973
same,normalized growth,[25],0.991
same,normalized growth,[26],1.05
CCN(CC)CCOC(=O)c1cc(Cl)c(N)cc1OC,normalized growth,"locus YAL040C, strain CLN3, active compounds read low",0.981
same,normalized growth,"locus YCL061C, strain MRC1 (second series), active compounds read low",1.01
same,normalized growth,[4],1
same,normalized growth,"locus YDR363W, strain ESC2, active compounds read low",1
same,normalized growth,"locus YER002W, strain NOP16, active compounds read low",1.02
same,normalized growth,[6],1.01
same,normalized growth,[7],1.01
same,normalized growth,[12],1.01
same,normalized growth,[19],1
same,normalized growth,"locus YMR307W, strain GAS1, active compounds read low",1
same,normalized growth,"locus YNL128W, strain TEP1, active compounds read low",1
same,normalized growth,[20],1
same,normalized growth,"locus YNL175C, strain NOP13, active compounds read low",1
same,normalized growth,"locus YNL197C, strain WHI3, active compounds read low",1.01
same,normalized growth,"locus YNL224C, strain SQS1, active compounds read low",1
same,normalized growth,"locus YOR083W, strain WHI5 (second series), active compounds read low",1.01
same,normalized growth,[24],0.954
same,normalized growth,[25],1
COC(=O)c1ccc(Cl)cc1NS(=O)(=O)c1ccc(OC)c(OC)c1,normalized growth,[1],1.01
same,normalized growth,[2],0.976
same,normalized growth,[3],0.987
same,normalized growth,[4],1.04
same,normalized growth,[5],1.01
same,normalized growth,[6],0.986
same,normalized growth,[7],1.02
same,normalized growth,[8],0.969
same,normalized growth,[9],1.02
same,normalized growth,[10],1
same,normalized growth,[11],0.978
same,normalized growth,[12],0.984
same,normalized growth,"locus YKL190W, strain CNB1, active compounds read low",1.01
same,normalized growth,[13],0.934
same,normalized growth,[14],1.01
same,normalized growth,[15],1.01
same,normalized growth,[16],0.947
same,normalized growth,[17],1.03
same,normalized growth,[18],1
same,normalized growth,[19],0.986
same,normalized growth,[20],0.996
same,normalized growth,[21],0.989
same,normalized growth,[22],1
same,normalized growth,[23],0.998
same,normalized growth,[24],0.966
same,normalized growth,[25],1.01
same,normalized growth,[26],0.999
COc1cc(Cl)ccc1N/N=C(/C#N)C(N)=O,normalized growth,"locus YAR019C, strain CDC15, active compounds read low",0.106 (active)
same,normalized growth,"locus YBL105C, strain PKC1, active compounds read low",0.0965 (active)
same,normalized growth,"locus YBR135W, strain CKS1, active compounds read low",0.109 (active)
same,normalized growth,"locus YBR136W, strain MEC1, active compounds read low",0.104 (active)
same,normalized growth,"locus YBR160W, strain CDC28, active compounds read low",0.104 (active)
same,normalized growth,"locus YDL017W, strain CDC7, active compounds read low",0.0952 (active)
same,normalized growth,"locus YDL028C, strain MPS1, active compounds read low",0.111 (active)
same,normalized growth,[3],0.124 (active)
same,normalized growth,"locus YDL108W, strain KIN28, active compounds read low",0.114 (active)
same,normalized growth,"locus YDL132W, strain cdc53, active compounds read low",0.102 (active)
same,normalized growth,"locus YDL214C, strain PRR2, active compounds read low",0.116 (active)
same,normalized growth,"locus YDR052C, strain DBF4, active compounds read low",0.0987 (active)
same,normalized growth,"locus YDR054C, strain cdc34, active compounds read low",0.104 (active)
same,normalized growth,"locus YDR226W, strain ADK1, active compounds read low",0.103 (active)
same,normalized growth,"locus YDR477W, strain SNF1, active compounds read low",0.115 (active)
same,normalized growth,"locus YER123W, strain YCK3, active compounds read low",0.112 (active)
same,normalized growth,"locus YER133W, strain GLC7, active compounds read low",0.12 (active)
same,normalized growth,"locus YFL009W, strain cdc4, active compounds read low",0.109 (active)
same,normalized growth,"locus YFL029C, strain CAK1, active compounds read low",0.109 (active)
same,normalized growth,"locus YFR003C, strain YPI1, active compounds read low",0.0947 (active)
same,normalized growth,"locus YFR019W, strain FAB1, active compounds read low",0.112 (active)
same,normalized growth,"locus YFR028C, strain CDC14, active compounds read low",0.106 (active)
same,normalized growth,"locus YGR040W, strain KSS1, active compounds read low",0.112 (active)
same,normalized growth,"locus YGR052W, strain FMP48, active compounds read low",0.153 (active)
same,normalized growth,"locus YGR092W, strain DBF2, active compounds read low",0.11 (active)
same,normalized growth,[8],0.194 (active)
same,normalized growth,"locus YHR079C, strain IRE1, active compounds read low",0.214 (active)
same,normalized growth,"locus YHR082C, strain KSP1, active compounds read low",0.221 (active)
same,normalized growth,"locus YHR205W, strain SCH9, active compounds read low",0.0135 (active)
same,normalized growth,"locus YIL147C, strain SLN1, active compounds read low",0.107 (active)
same,normalized growth,"locus YJL095W, strain BCK1, active compounds read low",0.189 (active)
same,normalized growth,"locus YJL128C, strain PBS2, active compounds read low",0.103 (active)
same,normalized growth,"locus YJL157C, strain FAR1, active compounds read low",0.105 (active)
same,normalized growth,"locus YJR016C, strain ILV3, active compounds read low",0.0991 (active)
same,normalized growth,"locus YJR066W, strain TOR1 (second series), active compounds read low",0.112 (active)
same,normalized growth,"locus YJR066W, strain TOR1, active compounds read low",0.181 (active)
same,normalized growth,"locus YKL048C, strain ELM1, active compounds read low",0.128 (active)
same,normalized growth,"locus YKL067W, strain YNK1, active compounds read low",0.119 (active)
same,normalized growth,"locus YKL101W, strain HSL1, active compounds read low",0.106 (active)
same,normalized growth,"locus YKL193C, strain SDS22, active compounds read low",0.106 (active)
same,normalized growth,"locus YKL203C, strain TOR2, active compounds read low",0.116 (active)
same,normalized growth,"locus YLR113W, strain HOG1, active compounds read low",0.262 (active)
same,normalized growth,"locus YLR133W, strain CKI1, active compounds read low",0.111 (active)
same,normalized growth,"locus YLR403W, strain SFP1, active compounds read low",0.00868 (active)
same,normalized growth,"locus YML070W, strain DAK1, active compounds read low",0.114 (active)
same,normalized growth,"locus YMR001C, strain CDC5, active compounds read low",0.108 (active)
same,normalized growth,"locus YMR205C, strain PFK2 (second series), active compounds read low",0.104 (active)
same,normalized growth,"locus YMR277W, strain FCP1, active compounds read low",0.106 (active)
same,normalized growth,"locus YNL006W, strain LST8, active compounds read low",0.0981 (active)
same,normalized growth,"locus YNL020C, strain ARK1, active compounds read low",0.11 (active)
same,normalized growth,"locus YNL161W, strain CBK1, active compounds read low",0.106 (active)
same,normalized growth,"locus YNL183C, strain NPR1, active compounds read low",0.148 (active)
same,normalized growth,"locus YNL207W, strain RIO2, active compounds read low",0.107 (active)
same,normalized growth,"locus YNL222W, strain SSU72, active compounds read low",0.105 (active)
same,normalized growth,"locus YNL307C, strain MCK1 (second series), active compounds read low",0.12 (active)
same,normalized growth,"locus YOL078W, strain AVO1, active compounds read low",0.105 (active)
same,normalized growth,"locus YOL136C, strain PFK27, active compounds read low",0.115 (active)
same,normalized growth,"locus YOR061W, strain CKA2, active compounds read low",0.0994 (active)
same,normalized growth,"locus YOR119C, strain RIO1, active compounds read low",0.115 (active)
same,normalized growth,"locus YOR231W, strain MKK1, active compounds read low",0.231 (active)
same,normalized growth,"locus YOR329C, strain SCD5, active compounds read low",0.102 (active)
same,normalized growth,"locus YPL031C, strain PHO85, active compounds read low",0.107 (active)
same,normalized growth,"locus YPL153C, strain RAD53, active compounds read low",0.111 (active)
same,normalized growth,"locus YPL204W, strain HRR25, active compounds read low",0.117 (active)
same,normalized growth,"locus YPL209C, strain IPL1, active compounds read low",0.0959 (active)
same,normalized growth,"locus YPL256C, strain CLN2, active compounds read low",0.231 (active)
same,normalized growth,"locus YPR025C, strain CCL1, active compounds read low",0.107 (active)
same,normalized growth,"locus YPR106W, strain ISR1, active compounds read low",0.0943 (active)
same,normalized growth,"locus YPR111W, strain DBF20, active compounds read low",0.108 (active)
same,normalized growth,"strain NNK1, active compounds read low",0.0995 (active)
same,normalized growth,"strain TSCII, active compounds read low",0.107 (active)
